# High-throughput results: PubChem BioAssay, The Scripps Research Institute Molecular Screening Center
# Sampled rows, rich in hits. Any-hit rate of the full collection: about 2.9%.
# PLC-gamma1 inh: inhibitors of human phospholipase C gamma1. P19174. purified PLC-gamma1, fluorogenic substrate, fluorescence. inhibition, % at 12.2 µM. actives 0.84% (n = 370,000); in the data active = inhibition above about 9.5%
# KLK7 zymogen act: proKLK7 (human) activation, primary screen; actives 0.9% (n = 370,000); P49862; purified proKLK7, EDANS-DABCYL substrate fluorescence; 100% is mature enzyme control, 0% vehicle; activation, % at 7 µM;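 active = activation above the mean of all tested compounds plus 3 SD, computed per campaign excluding outliers beyond control limits, cut at about 13% in these data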
# ADAM17 inh: ADAM17 inhibition, QFRET primary screen. recombinant ADAM17, EDANS/DABCYL FRET peptide cleavage. P78536. actives 0.83% (n = 370,000). inhibition, % at 6.95 µM;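 active = inhibition above the mean of compounds lying between control limits plus 3 SD, set per campaign, cut at about 8.5% in these data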;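 also: 0% = DMSO-only wells as the low control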
# PLCb3 inh: blocks human PLC-beta3 enzyme activity; Purified PLC-beta3, fluorogenic substrate, fluorescence; inhibition, % at 12.2 µM; actives 0.18% (n = 370,000); in the data active = inhibition above about 11%;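 also: 0% = median of compound wells on plate and 100% = full blocker control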
# ADAM10 inh: ADAM10 inhibition, QFRET primary screen; actives 0.62% (n = 370,000); AID 720582; recombinant ADAM10, EDANS/DABCYL FRET peptide cleavage, 3 h; inhibition, % at 7 µM;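 active = inhibition above a per-campaign cutoff equal to the mean of compounds falling between control-based bounds plus 3 SD, cut at about 20% in these data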;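 also: 0% = DMSO wells while the 100% control is not disclosed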
# ADAM10 ctr: ADAM10 inhibition, counter-screen for ADAM17 exosite hits | shares compounds with ADAM17 inh | recombinant ADAM10, EDANS/DABCYL FRET peptide cleavage, 3 h | inhibition, % at 6.95 µM | actives 47% (n = 2,900);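 active = mean inhibition over the triplicate runs exceeds the activity threshold set in the earlier primary screen, cut at about 20% in these data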;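 also: 0% = DMSO wells and 100% = marimastat wells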
# ADAM17 confirm: confirmation of inhibitors of human ADAM17 | shares compounds with ADAM17 inh | recombinant ADAM17, EDANS/DABCYL QFRET peptide cleavage | inhibition, % at 6.95 µM | actives 65% (n = 2,900);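 active = mean inhibition across replicates above the hit cutoff set in the primary screen, cut at about 8.5% in these data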;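 also: 0% = DMSO wells and 100% = marimastat wells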
# Active calls of the source: *; . = no result shown.
SMILES,PLC-gamma1 inh,KLK7 zymogen act,ADAM17 inh,PLCb3 inh,ADAM10 inh,ADAM10 ctr,ADAM17 confirm
Cc1ccc(Cl)c(NC(=O)COC(=O)CNS(=O)(=O)/C=C/c2ccccc2)c1Cl,6.4,-0.2,9.1*,7.4,7.0,-4.4,1.7
CCn1nc(NS(=O)(=O)c2ccc(NC(C)=O)cc2)c2cc3cccc(C)c3nc21,-12.5,0.1,-3.8,-24.6,-3.0,.,.
CC(=O)NN1C(=O)c2ccccc2NC1c1cccc([N+](=O)[O-])c1 (stereo unspecified),-49.0,0.4,-23.7,-72.5,-55.8,.,.
CCOP(=O)(OCC)C(Nc1ccc(F)cc1)c1ccccc1 (stereo unspecified),-0.6,0.5,0.4,-3.5,0.7,.,.
CCCNC(=O)C[C@H]1CC[C@H]2[C@@H](COc3ccc(NC(=O)Nc4ccccc4)cc3C(=O)N2C)O1,5.0,-0.3,-0.5,4.1,-2.0,.,.
C[C@@H]1C(c2cccc(Cl)c2)=NN(c2ccccc2)[C@H]1C(=O)N1CCOC1=O,-74.3,6.2,-37.6,-110.7,-148.9,.,.
C=CC[C@H]1CC(C)=C[C@H](CC=C)N1C(=O)c1cc(COc2ccccc2SC)on1,4.5,0.2,9.4*,-4.0,13.3,29.0*,14.5*
CCc1cc2c(=O)c(-c3nc4ccccc4n3C)coc2c(CN2CCOCC2)c1O,-64.5,2.5,-12.3,-68.2,-45.2,.,.
COc1cc(NC(=O)c2ccc(S(=O)(=O)N(C)c3ccccc3)cc2)cc(OC)c1,0.1,0.1,10.3*,0.3,14.6,29.8*,16.8*
C[C@H](c1ccccc1)N1C[C@H](COCc2ccccc2)Oc2cc(N3CC[C@@H](O)C3)ccc2S1(=O)=O,-0.5,0.1,9.8*,-4.6,13.4,28.8*,15.2*
Cc1cc(NC(=O)COC(=O)C(Nc2ccc(C(F)(F)F)cc2Cl)C(C)C)no1 (stereo unspecified),1.2,-0.6,10.1*,4.1,19.6,41.2*,23.6*
Cc1cccc(C)c1NC(=O)C1(C)CSCC(=O)N1CCc1c[nH]c2ccccc12 (stereo unspecified),3.1,0.4,10.9*,5.0,-4.8,0.6,3.8
COC(=O)[C@H](CC(C)C)NCc1cccc(CN[C@@H](CC(C)C)C(=O)OC)c1,6.4,-0.7,8.9*,5.0,6.8,7.3,3.5
CCOC(=O)c1c(C)[nH]c(C)c1C(=O)CSc1nc2ccccc2c(=O)n1-c1ccc(Cl)cc1,-2.5,-0.9,10.6*,-1.5,15.0,28.3*,19.2*
COC(=O)[C@]12CCCCC=C1N(Cc1ccc3c(c1)OCO3)C(=O)[C@H](CC(=O)NCc1cccc3ccccc13)C2,3.5,0.2,8.9*,2.2,19.0,33.3*,22.3*
CCCc1nc(N2CCOCC2)c(C#N)c2c1CCCC2,-29.7,-1.9,-40.0,-40.2,-136.1,.,.
Cc1ccc(C(=O)NCCc2cc3ccc(C)c(C)c3[nH]c2=O)cc1[N+](=O)[O-],0.1,0.6,-4.1,-0.5,-23.5,.,.
CCc1ccc2c(CN3CCN(S(=O)(=O)c4ccccc4F)CC3)cc(=O)oc2c1,0.7,1.7,2.5,0.4,11.7,.,.
O=C(COC(=O)c1ccccc1F)NNC(=O)c1ccccc1,-1.1,-0.3,-7.2,-6.7,-1.8,.,.
O=C1Nc2ccccc2/C1=N\N1CCOCC1,0.3,-0.4,-6.1,-7.9,-5.5,.,.
CN(CC(O)Cn1c2ccccc2c2ccccc21)S(C)(=O)=O (stereo unspecified),-1.0,-0.2,1.5,3.5,0.0,.,.
O=C(C[n+]1cc(-c2ccc(Cl)cc2)n2c1CCC2)N1c2ccccc2Sc2ccccc21,5.2,0.3,3.0,3.3,4.3,.,.
Cc1ccc(S(=O)(=O)N2C[C@H]3C(=O)C[C@@H](c4ccccc4F)N(S(=O)(=O)c4ccc(C)cc4)[C@H]3C[C@H]2c2ccccc2)cc1,2.0,-0.5,10.3*,1.3,-0.7,14.0,5.6
COC(=O)[C@]12C[C@H](CC(=O)NCc3cccc(C(F)(F)F)c3)C(=O)N(Cc3ccc4c(c3)OCO4)C1=C[C@H](C(C)(C)C)O[C@@H]2C,0.3,-0.6,12.8*,8.2,19.1,54.3*,19.1*
